In PubChem BioAssay AID1159580 (chemical genetic matrix, 2015):
Several values for one entry are separate records, joined by “and”; a condition that tells them apart may be missing. Equal entries are not always repeated. About 2,000 (36%) of roughly 5,500 compounds were called active. Roughly 18% stayed inconclusive and do not appear here. Cut-off read from the data, not from the text of the source: active = normalized growth mostly below about 0.91 (no sharp cut-off); inconclusive = no clear call, values can overlap the other calls; inactive = mostly above about 0.92. Some of the results follow.

Assay: chemical genetic growth profiling, strain panel (AID 1159580);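 note: tested at 20 µM; growth read once vehicle control cultures reached saturation at 30 °C; 1 = growth at the plate median or of vehicle wells; lower values mean less growth of the strain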
Conditions: S. cerevisiae deletion strains, growth OD

Measured: normalized growth

COc1c(O)cc2c(c1O)[C@H]1O[C@H](CO)[C@@H](O)[C@H](O)[C@@H]1OC2=O
inactive: locus YAL021C, strain ccr4, stronger effect = lower value 1.03 | locus YAL026C, strain drs2, stronger effect = lower value 1.02 | locus YAL030W, strain snc1, stronger effect = lower value 1.02 | locus YBL061C, strain skt5, stronger effect = lower value 1.03 | locus YBR009C, strain hhf1, stronger effect = lower value 1.02 | locus YBR021W, strain FUR4, stronger effect = lower value 0.961 | locus YBR023C, strain chs3, stronger effect = lower value 1.03 | locus YBR171W, strain sec66, stronger effect = lower value 1.02 | locus YBR229C, strain ROT2, stronger effect = lower value 0.993 | locus YBR231C, strain swc5, stronger effect = lower value 1.02 | locus YBR279W, strain paf1, stronger effect = lower value 1.02 | locus YCL011C, strain gbp2, stronger effect = lower value 1.02 | locus YCL016C, strain dcc1, stronger effect = lower value 1.04 | locus YCL029C, strain bik1, stronger effect = lower value 0.998 | locus YCL061C, strain MRC1, stronger effect = lower value 1.02 | locus YCL069W, strain vba3, stronger effect = lower value 1.02 | locus YCR088W, strain abp1, stronger effect = lower value 1.02 | locus YDL005C, strain med2, stronger effect = lower value 1.03 | locus YDL035C, strain GPR1, stronger effect = lower value 1.02 | locus YDL040C, strain nat1, stronger effect = lower value 1.02 | locus YDL074C, strain BRE1, stronger effect = lower value 0.992 | locus YDL101C, strain DUN1, stronger effect = lower value 0.985 | locus YDL185W, strain tfp1, stronger effect = lower value 1.02 | locus YDL192W, strain arf1, stronger effect = lower value 0.983 | locus YDR001C, strain nth1, stronger effect = lower value 1.02 | locus YDR069C, strain doa4, stronger effect = lower value 1.03 | locus YDR101C, strain arx1, stronger effect = lower value 1.01 | locus YDR137W, strain rgp1, stronger effect = lower value 1.05 | locus YDR150W, strain NUM1, stronger effect = lower value 0.98 | locus YDR159W, strain sac3, stronger effect = lower value 1 | locus YDR162C, strain NBP2, stronger effect = lower value 0.988 | locus YDR195W, strain ref2 1 | locus YDR297W, strain sur2, stronger effect = lower value 1.02 | locus YDR318W, strain mcm21, stronger effect = lower value 1.01 | locus YDR334W, strain swr1, stronger effect = lower value 1.02 | locus YDR335W, strain msn5, stronger effect = lower value 1.02 | locus YDR388W, stronger effect = lower value 0.996 | locus YDR392W, strain spt3, stronger effect = lower value 0.966 | locus YDR502C, strain sam2, stronger effect = lower value 1 | locus YEL003W, strain gim4, stronger effect = lower value 1.02 | locus YEL037C, strain rad23, stronger effect = lower value 1.02 | locus YEL061C, strain CIN8 (second series), stronger effect = lower value 1.02 | locus YEL061C, strain CIN8, stronger effect = lower value 0.962 | locus YER015W, strain faa2, stronger effect = lower value 1.01 | locus YER016W, strain bim1, stronger effect = lower value 1.02 | locus YER110C, stronger effect = lower value 1.01 | locus YER111C, strain swi4, stronger effect = lower value 1.01 | locus YER155C, strain BEM2 (second series), stronger effect = lower value 1 | locus YER155C, strain BEM2, stronger effect = lower value 0.996 | locus YER167W, strain BCK2, stronger effect = lower value 0.973 | locus YFR010W, strain ubp6, stronger effect = lower value 1.02 | locus YGL078C, strain dbp3, stronger effect = lower value 1.03 | locus YGL086W, strain mad1, stronger effect = lower value 0.991 | locus YGL167C, strain pmr1, stronger effect = lower value 1.02 | locus YGL173C, strain kem1, stronger effect = lower value 1.01 | locus YGL227W, strain vid30, stronger effect = lower value 1.02 | locus YGL240W, strain doc1, stronger effect = lower value 1.01 | locus YGL248W, strain PDE1, stronger effect = lower value 1 | locus YGL253W, strain hxk2, stronger effect = lower value 1.02 | locus YGR135W, strain pre9, stronger effect = lower value 0.995 | locus YGR252W, strain gcn5, stronger effect = lower value 0.991 | locus YHR013C, strain ard1, stronger effect = lower value 1.02 | locus YHR027C, strain rpn1, stronger effect = lower value 1.01 | locus YHR030C, strain SLT2, stronger effect = lower value 1.01 and 0.959 | locus YHR079C, strain IRE1 (second series), stronger effect = lower value 1.01 | locus YHR079C, strain IRE1, stronger effect = lower value 0.987 | locus YHR094C, strain hxt1, stronger effect = lower value 0.996 | locus YHR129C, strain ARP1, stronger effect = lower value 0.988 | locus YHR142W, strain chs7, stronger effect = lower value 1.05 | locus YHR200W, strain rpn10, stronger effect = lower value 1 | locus YIL066C, strain RNR3, stronger effect = lower value 0.986 | locus YIL073C, strain SPO22, stronger effect = lower value 1.05 | locus YIL125W, strain kgd1, stronger effect = lower value 1.01 | locus YIR030C, strain dcg1, stronger effect = lower value 1 | locus YJL092W, strain hpr5, stronger effect = lower value 1.02 | locus YJL095W, strain BCK1 (second series), stronger effect = lower value 1.03 | locus YJL095W, strain BCK1, stronger effect = lower value 0.811 and 0.98 | locus YJL115W, strain asf1, stronger effect = lower value 1.01 | locus YJL129C, strain trk1, stronger effect = lower value 1.04 | locus YJL134W, strain LCB3, stronger effect = lower value 0.998 | locus YJL154C, strain vps35, stronger effect = lower value 1.01 | locus YJL164C, strain tpk1, stronger effect = lower value 1.02 | locus YJL166W, strain qcr8, stronger effect = lower value 1.03 | locus YJL168C, strain set2, stronger effect = lower value 1 | locus YJL187C, strain SWE1 (second series), stronger effect = lower value 0.969 | locus YJL187C, strain SWE1, stronger effect = lower value 1.03 | locus YJR043C, strain POL32, stronger effect = lower value 0.997 | locus YJR066W, strain TOR1, stronger effect = lower value 0.934 | locus YJR075W, strain HOC1, stronger effect = lower value 1
